# Results reported in article PMC5913336, “True equilibrium measurement of transcription factor-DNA binding affinities using automated polarization microscopy”.
# Molecular target: D (Drosophila melanogaster, UniProt Q24533 127-229)
# Assay: FP; 33 mM phosphate pH 7.0, 90 mM NaCl, 0.01% Tween 20, 0.1 mM DTT, 0.5% agarose; room temperature
# Conditions: tags: N-GST (pGEX-6P-1, kept); dsDNA, one strand shown
# D, sequence (Q24533 127-229): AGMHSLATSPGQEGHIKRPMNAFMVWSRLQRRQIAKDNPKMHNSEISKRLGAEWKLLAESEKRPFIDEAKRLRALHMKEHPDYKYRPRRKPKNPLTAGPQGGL
Sequence,binding signal,Kd [nM]
GACCATCGTTCTTG,34.5 Kd / Kd of best base at the position,
GGCCATTGTTCTTG,1.18 Kd / Kd of best base at the position,
GACCATTGTTCTTC,1.12 Kd / Kd of best base at the position,
GACCATTGTTCGTG,3.61 Kd / Kd of best base at the position,
CACCATTGTTCTTG,1.12 Kd / Kd of best base at the position,
GACCATTGATCTTG,31.7 Kd / Kd of best base at the position,
GTCCATTGTTCTTG,1.08 Kd / Kd of best base at the position,
GACCATTGTTGTTG,3.32 Kd / Kd of best base at the position,
GACCATTTTTCTTG,40.5 Kd / Kd of best base at the position,
GACCATTGTTCTTT,1.16 Kd / Kd of best base at the position,
AACCATTGTTCTTG,1.37 Kd / Kd of best base at the position,
GAGCATTGTTCTTG,2.52 Kd / Kd of best base at the position,
GACCGTTGTTCTTG,26 Kd / Kd of best base at the position,
GCCCATTGTTCTTG,1.11 Kd / Kd of best base at the position,
GACCCTTGTTCTTG,32.5 Kd / Kd of best base at the position,
GAACATTGTTCTTG,10.5 Kd / Kd of best base at the position,
GACCATTGTTCTTA,1.16 Kd / Kd of best base at the position,
GACCATTGTACTTG,8.66 Kd / Kd of best base at the position,
GACCATTGTTCTTG,,~2.3

Sequence,binding signal,Kd [nM]
GACCATTGTTCATG,2.96 Kd / Kd of best base at the position,
GACCATTGTTTTTG,2.05 Kd / Kd of best base at the position,
GACCATTATTCTTG,14.1 Kd / Kd of best base at the position,
GACAATTGTTCTTG,10.4 Kd / Kd of best base at the position,
GACCATTCTTCTTG,17.3 Kd / Kd of best base at the position,
GACCTTTGTTCTTG,2.8 Kd / Kd of best base at the position,
GACCAGTGTTCTTG,33 Kd / Kd of best base at the position,
GACGATTGTTCTTG,12.4 Kd / Kd of best base at the position,
GACCATAGTTCTTG,40.3 Kd / Kd of best base at the position,
GACCATTGTTCTAG,1.95 Kd / Kd of best base at the position,
GATCATTGTTCTTG,2.05 Kd / Kd of best base at the position,
GACCATTGCTCTTG,46 Kd / Kd of best base at the position,
GACCATTGTTCTGG,1.95 Kd / Kd of best base at the position,
GACCACTGTTCTTG,40.3 Kd / Kd of best base at the position,
GACCATTGTGCTTG,11.9 Kd / Kd of best base at the position,
GACCATTGTTCTCG,1.79 Kd / Kd of best base at the position,
GACCATTGTTATTG,3.41 Kd / Kd of best base at the position,
GACCATTGTCCTTG,8.08 Kd / Kd of best base at the position,

# Molecular target: T1, Slp1-FL (Drosophila melanogaster, UniProt P32030)
# T1 sequence: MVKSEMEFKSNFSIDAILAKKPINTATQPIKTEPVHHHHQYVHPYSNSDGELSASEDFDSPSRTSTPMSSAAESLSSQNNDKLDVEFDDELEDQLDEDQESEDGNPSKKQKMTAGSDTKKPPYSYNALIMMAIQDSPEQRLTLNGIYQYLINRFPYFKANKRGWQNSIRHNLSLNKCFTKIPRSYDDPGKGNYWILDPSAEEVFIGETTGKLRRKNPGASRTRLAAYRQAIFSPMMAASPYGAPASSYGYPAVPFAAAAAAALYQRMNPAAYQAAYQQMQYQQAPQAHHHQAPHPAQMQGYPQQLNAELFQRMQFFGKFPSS
# Assay: as above
# Conditions: tags: N-GST (pGEX-6P-1, kept); dsDNA, one strand shown
row,Sequence,binding signal
1,ACGTGTTTTCACTTA,13 Kd / Kd of best base at the position
2,ACGTGTTTAAACTTA,44.8 Kd / Kd of best base at the position
3,ACGTGTTTCCACTTA,15.2 Kd / Kd of best base at the position
